According to PubChem BioAssay (NCI):
About 79,000 compounds went through this panel and 15% of them were active in at least one assay; those are over-represented in the sample as a whole. The source made the active and inactive calls. No stated cut-off is given here; in the data, active means growth inhibition above about 70%; inactive means the rest.

Key:
[1] = NCI Yeast Anticancer Drug Screen. Data for the rad52 strain (AID 147);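 further: 0% = growth of vehicle-treated control cultures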; conditions: S. cerevisiae rad52 mutant growth inhibition, hits give high values
How it was run: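 Vehicle-treated cultures served as the reference for growth inhibition of compound-exposed yeast bearing a DNA repair mutation.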

[2] = NCI Yeast Anticancer Drug Screen. Data for the rad50EPP+ strain (AID 151);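 further: 0% = growth of vehicle-treated control cultures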; conditions: S. cerevisiae rad50 mutant strain, hits give high values
How it was run: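 In this screen, rad50EPP+ yeast were exposed to compounds. Growth inhibition was scored against vehicle-treated controls.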

[3] = NCI Yeast Anticancer Drug Screen. Data for the mgt1 strain (AID 153); conditions: S. cerevisiae mgt1 mutant growth inhibition, hits give high values
How it was run: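 mgt1 strain exposed; growth vs vehicle control recorded as inhibition.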

[4] = NCI Yeast Anticancer Drug Screen. Data for the rad50 strain (AID 155);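 further: 0% = growth of vehicle-only cultures of the same strain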; conditions: S. cerevisiae rad50 strain growth inhibition, hits give high values
How it was run: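 A DNA repair-deficient yeast mutant serves as the test organism; compound-induced growth inhibition is calculated against vehicle-treated cells.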

[5] = NCI Yeast Anticancer Drug Screen. Data for the mec2-1 strain (AID 157); conditions: S. cerevisiae mec2-1 strain, hits give high values
How it was run: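 Vehicle-treated cultures served as reference for growth inhibition of compound-exposed mec2-1 yeast.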

[6] = NCI Yeast Anticancer Drug Screen. Data for the rad14 strain (AID 159);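 further: 0% = growth of vehicle-treated control cultures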; conditions: S. cerevisiae rad14 strain growth inhibition, hits give high values
How it was run: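 Vehicle-treated cultures served as the baseline for growth inhibition of a DNA repair-mutant yeast strain exposed to each compound.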

[7] = NCI Yeast Anticancer Drug Screen. Data for the sgs1 mgt1 strain (AID 161);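 further: 0% = growth of cultures given vehicle only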; conditions: S. cerevisiae sgs1 mgt1 strain, hits give high values
How it was run: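 Inhibition of yeast growth, normalised to vehicle-treated controls, is reported for a strain bearing genetic alterations in DNA damage repair.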

[8] = NCI Yeast Anticancer Drug Screen. Data for the CLN2oe strain (AID 163);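 further: 0% = growth of vehicle-only control cultures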; conditions: S. cerevisiae CLN2oe strain, hits give high values
How it was run: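 Inhibition relative to vehicle-treated yeast is reported. Cells: strain with genetic alteration in cell-cycle control, grown with compound.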

[9] = NCI Yeast Anticancer Drug Screen. Data for the cln2 rad14 strain (AID 165);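 further: 0% = growth equal to vehicle treated cultures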; conditions: S. cerevisiae cln2 rad14 strain, hits give high values
How it was run: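 Each compound was tested on cln2 rad14 yeast. Inhibition of growth was calculated against vehicle-exposed controls.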

[10] = NCI Yeast Anticancer Drug Screen. Data for the bub3 strain (AID 167); conditions: S. cerevisiae bub3 mutant strain, hits give high values
How it was run: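 Inhibition values come from growth of compound-treated mutant yeast normalised to vehicle-treated controls.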

[11] = NCI Yeast Anticancer Drug Screen. Data for the wt2 strain (AID 169);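 further: 0% = growth of vehicle-treated yeast cultures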; conditions: S. cerevisiae wt2 strain growth inhibition, hits give high values
How it was run: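 Inhibition of yeast growth was determined after compound treatment, normalised to controls receiving only vehicle.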

[12] = NCI Yeast Anticancer Drug Screen. Data for the mlh1 strain (AID 171);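 further: 0% = growth of vehicle-treated control cultures of the same strain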; conditions: S. cerevisiae mlh1 strain growth inhibition, hits give high values
How it was run: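 Vehicle-normalised growth inhibition of a repair- or checkpoint-altered yeast strain following compound treatment.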

[13] = NCI Yeast Anticancer Drug Screen. Data for the sgs1 strain (AID 173);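 further: 0% = growth of vehicle-only control cultures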; conditions: S. cerevisiae sgs1 mutant, hits give high values
How it was run: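 Screen format: yeast with repair or checkpoint alterations, compound exposure, growth read relative to vehicle.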

[14] = NCI Yeast Anticancer Drug Screen. Data for the mlh1 rad18 strain (AID 175); conditions: S. cerevisiae mlh1 rad18 strain growth inhibition, hits give high values
How it was run: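 Vehicle-treated cultures served as the reference for growth inhibition in a yeast strain carrying DNA damage repair alterations exposed to each compound.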

[15] = NCI Yeast Anticancer Drug Screen. Data for the wt1 strain (AID 149);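 further: 0% = growth of vehicle-treated wt1 cultures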; conditions: S. cerevisiae wt1 strain (SPY 50644) growth inhibition, hits give high values
How it was run: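 Vehicle-normalised growth inhibition; strain wt1; compound exposure.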

[16] = NCI Yeast Anticancer Drug Screen. Data for the rad18 strain (AID 177); conditions: S. cerevisiae rad18 mutant growth inhibition, hits give high values
How it was run: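 Test articles were incubated with altered yeast defective in DNA damage repair. Results are given as inhibition of growth versus vehicle.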

[17] = at 5.0 µM (retest, dose inferred, filed as 0.5)
[18] = at 50.0 µM (retest, dose inferred, filed as 5.0)

Measured: growth inhibition

S=C1NC2(CCCCC2)NC12CCCCC2
inactive: [1]; at 1.2 µM -1% | [1]; at 3.7 µM -5% | [1]; at 11.0 µM -3% | [1]; at 33.0 µM 2% | [1]; at 100.0 µM -1% | [2]; at 1.2 µM -2% | [2]; at 3.7 µM 0% | [2]; at 11.0 µM 2% | [2]; at 33.0 µM 8% | [2]; at 100.0 µM 7% | [3]; at 1.2 µM -2% | [3]; at 3.7 µM -8% | [3]; at 11.0 µM 5% | [3]; at 33.0 µM 17% | [3]; at 100.0 µM 10% | [4]; at 1.2 µM 0% | [4]; at 3.7 µM 9% | [4]; [17] 11% | [4]; at 11.0 µM 19% | [4]; at 33.0 µM 19% | [4]; [18] 33% | [4]; at 50.0 µM 44.9% | [4]; at 100.0 µM 11% | [5]; at 1.2 µM -12% | [5]; at 3.7 µM -19% | [5]; [17] 3% | [5]; at 11.0 µM -18% | [5]; at 33.0 µM -1% | [5]; [18] 23% | [5]; at 50.0 µM 4.85% | [5]; at 100.0 µM 2% | [6]; at 1.2 µM -2% | [6]; at 3.7 µM -7% | [6]; at 11.0 µM -1% | [6]; at 33.0 µM 0% | [6]; at 100.0 µM 3% | [7]; [17] 30% | [7]; [18] 69% | [7]; at 50.0 µM 13.8% | [8]; at 1.2 µM -7% | [8]; at 3.7 µM -3% | [8]; at 11.0 µM -2% | [8]; at 33.0 µM 6% | [8]; at 100.0 µM 9% | [9]; [17] -30% | [9]; [18] 2% | [9]; at 50.0 µM -2% | [10]; at 1.2 µM -18% | [10]; at 3.7 µM -14% | [10]; [17] 16% | [10]; at 11.0 µM 3% | [10]; at 33.0 µM 2% | [10]; [18] 20% | [10]; at 50.0 µM 14.5% | [10]; at 100.0 µM 6% | [11]; at 1.2 µM -2% | [11]; at 3.7 µM -2% | [11]; at 11.0 µM 3% | [11]; at 33.0 µM 14% | [11]; at 100.0 µM 16% | [12]; at 1.2 µM -6% | [12]; at 3.7 µM -5% | [12]; at 11.0 µM 0% | [12]; at 33.0 µM 1% | [12]; at 100.0 µM -2% | [13]; at 1.2 µM -1% | [13]; at 3.7 µM -3% | [13]; at 11.0 µM 2% | [13]; at 33.0 µM 8% | [13]; at 100.0 µM 12% | [14]; [17] -9% | [14]; [18] 49% | [14]; at 50.0 µM 27.3%

CCCCCNC(=O)c1c(O)[nH]c(=S)[nH]c1=O
active: [1]; at 33.0 µM 89% | [1]; at 100.0 µM 94% | [15]; at 100.0 µM 88% | [2]; at 100.0 µM 78% | [4]; at 33.0 µM 95% | [4]; [18] 93% | [4]; at 50.0 µM 88.1% | [4]; at 100.0 µM 96% | [5]; at 33.0 µM 87% | [5]; [18] 92% | [5]; at 50.0 µM 87.7% | [5]; at 100.0 µM 92% | [6]; at 11.0 µM 91% | [6]; at 33.0 µM 96% | [6]; at 100.0 µM 96% | [7]; [18] 87% | [7]; at 50.0 µM 92.2% | [8]; at 100.0 µM 83% | [10]; at 33.0 µM 87% | [10]; [18] 94% | [10]; at 50.0 µM 88.6% | [10]; at 100.0 µM 93% | [11]; at 33.0 µM 91% | [11]; at 100.0 µM 94% | [12]; at 11.0 µM 90% | [12]; at 33.0 µM 96% | [12]; at 100.0 µM 96% | [13]; at 11.0 µM 79% | [13]; at 33.0 µM 94% | [13]; at 100.0 µM 96% | [14]; at 50.0 µM 90.1% | [16]; at 33.0 µM 86% | [16]; at 100.0 µM 94%
inactive: [1]; at 1.2 µM -6% | [1]; at 3.7 µM -15% | [1]; at 11.0 µM 23% | [15]; at 1.2 µM -3% | [15]; at 3.7 µM 9% | [15]; at 11.0 µM 15% | [15]; at 33.0 µM 68% | [2]; at 1.2 µM -25% | [2]; at 3.7 µM -23% | [2]; at 11.0 µM -16% | [2]; at 33.0 µM 30% | [4]; at 1.2 µM 5% | [4]; at 3.7 µM 14% | [4]; [17] 61% | [4]; at 11.0 µM 64% | [5]; at 1.2 µM -14% | [5]; at 3.7 µM -5% | [5]; [17] 8% | [5]; at 11.0 µM 25% | [6]; at 1.2 µM 16% | [6]; at 3.7 µM 64% | [7]; [17] 26% | [8]; at 1.2 µM 4% | [8]; at 3.7 µM -7% | [8]; at 11.0 µM 2% | [8]; at 33.0 µM 53% | [9]; [17] 6% | [9]; [18] 60% | [9]; at 50.0 µM 61.3% | [10]; at 1.2 µM -17% | [10]; at 3.7 µM -1% | [10]; [17] 65% | [10]; at 11.0 µM 65% | [11]; at 1.2 µM -32% | [11]; at 3.7 µM -1% | [11]; at 11.0 µM 56% | [12]; at 1.2 µM 13% | [12]; at 3.7 µM 46% | [13]; at 1.2 µM -10% | [13]; at 3.7 µM 0% | [14]; [17] 42% | [14]; [18] 47% | [16]; at 1.2 µM -12% | [16]; at 3.7 µM 2% | [16]; at 11.0 µM 45%
